Among the test systems are DU-145 prostate; K-562 leukemia; MALME-3M melanoma; MDA-MB-231 breast; RXF 393 renal; SF-268 CNS; SF-295 CNS; SF-539 CNS; UACC-257 melanoma; M14 melanoma; HCT-15 colon; HT29 colon; SNB-75 CNS; SNB-19 CNS; U251 CNS; PC-3 prostate; SK-MEL-5 melanoma; LOX IMVI melanoma; SK-MEL-28 melanoma; UACC-62 melanoma.
What all share (experiment): NCI-60 one-dose screen, 48 h (100 = growth as untreated, 0 = no growth, -100 = all killed)
What all share (settings): 10 µM unless noted

About 83,000 compounds went through this panel and 20% of them were active in at least one assay; those are over-represented in the sample as a whole.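 Testing used 96-well plates and a 48-hour single-concentration exposure. Example: -40 means 40% of the starting cells died.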 Values without a mark were called inactive. Active and inactive are the calls of the source. How the source made its calls: active means growth percent below 10; inactive means the rest.

With `c1ccc([P+](c2ccccc2)(c2ccccc2)c2ccc3c4ccc([P+](c5ccccc5)(c5ccccc5)c5ccccc5)c5cccc(c6cccc2c63)c54)cc1`, the growth in the assay with DU-145 prostate is 19.5%; in the assay with K-562 leukemia it was 11.8%; with MALME-3M melanoma, -13% (active); in the assay with MDA-MB-231 breast, 9.37% (active); in the assay on RXF 393 renal, 42.5%; in the assay with SF-268 CNS, 24.4%. Besides, the growth is 3.75% (active) with SF-295 CNS; -27.1% (active) in the assay on SF-539 CNS; 15.2% in the assay with UACC-257 melanoma; 15.4% in the assay with M14 melanoma; 66.2% in the assay with HCT-15 colon; 8.41% (active) in the assay with HT29 colon. For the same molecule, the growth in the assay on SNB-75 CNS was 13.5%; with SNB-19 CNS it was 12.5%; in the assay on U251 CNS, 14%; in the assay with PC-3 prostate, 17.7%; in the assay with SK-MEL-5 melanoma, -57.6% (active); in the assay on LOX IMVI melanoma it was 3.08% (active). The growth with SK-MEL-28 melanoma was 4.81% (active).

As for `O=S(=O)(c1ccccc1)n1cc2c(c1)-c1nc(Nc3ncccn3)sc1CC2`, the growth is 34.6% in the assay with DU-145 prostate; 73.8% in the assay on K-562 leukemia; 50.3% in the assay with MALME-3M melanoma; 52.5% in the assay with MDA-MB-231 breast; 34.6% in the assay with RXF 393 renal; 66.3% in the assay on SF-268 CNS. In addition, the growth is 67.3% with SF-295 CNS; 35.6% in the assay with SF-539 CNS; 50.4% with UACC-257 melanoma; 45.8% in the assay with M14 melanoma; 68.7% with HCT-15 colon; 66.2% in the assay with HT29 colon. The growth is -16% (active) in the assay on SNB-75 CNS; 78.5% with SNB-19 CNS; 46.2% with U251 CNS; 65.5% in the assay with PC-3 prostate; 35.4% with SK-MEL-5 melanoma; 10.1% with LOX IMVI melanoma. Besides, the growth in the assay with SK-MEL-28 melanoma was 73.9%.

In the case of `Cc1cccc(CNc2c3ccccc3nc3ccccc23)c1`, the growth in the assay with DU-145 prostate was 33.9%; in the assay with K-562 leukemia, 1.88% (active); with MALME-3M melanoma it was 14.1%; with MDA-MB-231 breast it was 38.7%; with RXF 393 renal it was -1.71% (active); in the assay with SF-268 CNS it was 52%. Moreover, the growth is 25.3% in the assay on SF-295 CNS; 11.7% in the assay on SF-539 CNS; 36.2% in the assay with UACC-257 melanoma; 22.8% with M14 melanoma; 15.9% in the assay with HCT-15 colon; 5.15% (active) with HT29 colon. Also, the growth is 37% in the assay on SNB-75 CNS; 29.7% in the assay with SNB-19 CNS; 23.7% with U251 CNS; 19.8% in the assay with SK-MEL-5 melanoma; 42.8% in the assay on UACC-62 melanoma; 6.25% (active) in the assay on LOX IMVI melanoma. Further, the growth in the assay with SK-MEL-28 melanoma was 58.8%.

`COC(=O)/C=C1/SC(=Nc2ccc(C(F)(F)F)cc2)N(CCc2c[nH]c3ccc(O)cc23)C1=O`: the growth with DU-145 prostate was 12.7%; in the assay with K-562 leukemia, 19.9%; in the assay on MALME-3M melanoma, -13.8% (active); in the assay on MDA-MB-231 breast it was -13.9% (active); in the assay with RXF 393 renal, -50.9% (active); in the assay with SF-268 CNS, -5.68% (active). Also, the growth with SF-295 CNS was 14.2%; with SF-539 CNS it was -37.3% (active); in the assay with UACC-257 melanoma it was 9.58% (active); in the assay with M14 melanoma it was 0.0712% (active); with HCT-15 colon, 3.12% (active); with HT29 colon, -49.9% (active). The growth in the assay on SNB-75 CNS is -3.46% (active); in the assay on SNB-19 CNS, -2.49% (active); in the assay with U251 CNS it was -37.7% (active); in the assay on SK-MEL-5 melanoma, -61.9% (active); in the assay with UACC-62 melanoma, -53.6% (active); in the assay with LOX IMVI melanoma it was -60% (active). The growth with SK-MEL-28 melanoma was -29.5% (active).

Consider `Cc1ccc(-c2nc(N3CCCNCC3)c3oc(-c4ccc(C)cc4)nc3n2)cc1`, for which the growth in the assay on DU-145 prostate was 42%; in the assay with K-562 leukemia it was -76% (active); in the assay on MALME-3M melanoma, 106%; with MDA-MB-231 breast, -78.8% (active); with RXF 393 renal it was 80.6%; in the assay on SF-268 CNS it was 90.2%. Besides, the growth is 108% with SF-295 CNS; 73.8% with SF-539 CNS; 101% in the assay on UACC-257 melanoma; -94.7% (active) in the assay with M14 melanoma; -72.9% (active) with HCT-15 colon; -87.1% (active) with HT29 colon. In addition, the growth with SNB-75 CNS was 97.7%; with SNB-19 CNS it was 58.2%; with U251 CNS, -92.4% (active); in the assay with PC-3 prostate it was -89.5% (active); in the assay with SK-MEL-5 melanoma, 88.1%; in the assay with LOX IMVI melanoma, -79.3% (active). Besides, in the assay with SK-MEL-28 melanoma, the growth is 89.8%.

Regarding `O=C1NC2(Nc3ccccc31)C(=O)Nc1c(Cl)cc(Cl)cc12` (stereo not given), the growth in the assay with DU-145 prostate was 117%; with K-562 leukemia, 99.4%; in the assay on MALME-3M melanoma, 102%; with MDA-MB-231 breast, 94.9%; with RXF 393 renal it was 115%; in the assay with SF-268 CNS it was 96.8%. Further, the growth in the assay on SF-295 CNS is 101%; with SF-539 CNS, 100%; in the assay on UACC-257 melanoma it was 110%; with M14 melanoma, 101%; in the assay on HCT-15 colon, 108%; with HT29 colon it was 107%. For the same molecule, the growth is 80% in the assay with SNB-75 CNS; 104% with SNB-19 CNS; 104% in the assay on U251 CNS; 99.9% with SK-MEL-5 melanoma; 95.9% in the assay on LOX IMVI melanoma; 118% in the assay with SK-MEL-28 melanoma.

As for `CCCC/C(CC)=N\NS(=O)(=O)c1ccc([N+](=O)[O-])cc1`, the growth is 97.2% in the assay on DU-145 prostate; 95% in the assay with K-562 leukemia; 101% in the assay with MALME-3M melanoma; 96.2% in the assay on MDA-MB-231 breast; 110% with RXF 393 renal; 100% in the assay with SF-268 CNS. The growth is 108% with SF-295 CNS; 101% in the assay on SF-539 CNS; 88.7% in the assay on UACC-257 melanoma; 101% in the assay with M14 melanoma; 107% with HCT-15 colon; 106% with HT29 colon. Also, the growth in the assay on SNB-75 CNS is 90.4%; in the assay with U251 CNS, 88.6%; in the assay with PC-3 prostate it was 84.5%; with SK-MEL-5 melanoma, 98.2%; with LOX IMVI melanoma it was 94.2%; with SK-MEL-28 melanoma, 108%.

For the molecule `CCc1ncnc2c1ccn2C(C)c1ccc(OC)c(F)c1` (stereo not given), the growth in the assay on DU-145 prostate is 82.3%; in the assay with K-562 leukemia, 11.5%; in the assay on MALME-3M melanoma, 74.9%; in the assay on MDA-MB-231 breast, 56.7%; in the assay with RXF 393 renal it was 76.5%; in the assay with SF-268 CNS it was 63.2%. The growth was 36% in the assay on SF-295 CNS; 70.6% in the assay on SF-539 CNS; 40% in the assay with UACC-257 melanoma; 36.3% in the assay with M14 melanoma; 39.2% in the assay on HCT-15 colon; 14% in the assay on HT29 colon. Also, the growth in the assay with SNB-75 CNS is 35.8%; in the assay on U251 CNS it was 35.3%; in the assay with PC-3 prostate, 53.8%; in the assay on SK-MEL-5 melanoma, 33%; in the assay on UACC-62 melanoma, 39.8%; in the assay with LOX IMVI melanoma it was 45.3%. Further, the growth in the assay on SK-MEL-28 melanoma was 66.5%.

The values above are taken from PubChem BioAssay (NCI).
